Source: PubChem BioAssay (EPA / NIEHS)
Active and inactive are the calls of the source. Rule for the calls: active = hit-call score of the fitted dose curve at least 0.9, where 1 is the maximum; inactive = score below 0.9.

Legend:
Details in all cases: mRNA level, 48 h; actives raise or lower the signal
[1] = read-out: CYP2E1 (gene 1571); test: LTEA_HepaRG_CYP2E1: Life Technologies and Expression Analysis (LTEA) Assay for CYP2E1 using HepaRG (AID 2283485)
In short: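 Readout is qRT-PCR of CYP2E1 mRNA, normalized to three housekeeping genes and fitted bidirectionally against 0.5% DMSO. HepaRG cells were dosed 48 h at eight concentrations, highest 100 uM with half-log dilutions.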

[2] = read-out: CYP4A11 (gene 1579); test: LTEA_HepaRG_CYP4A11: Life Technologies and Expression Analysis (LTEA) Assay for CYP4A11 using HepaRG (AID 2283486)
In short: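 Readout is CYP4A11 transcript level by qRT-PCR, normalized to three housekeeping genes and fitted bidirectionally against 0.5% DMSO. Human HepaRG cells were treated 48 h, in duplicate, with an 8-point half-log series topping at 100 uM.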

[3] = read-out: Cytochrome P450 3A4 (Homo sapiens) (UniProt P08684); test: LTEA_HepaRG_CYP3A4: Life Technologies and Expression Analysis (LTEA) Assay for CYP3A4 using HepaRG (AID 2283487)
In short: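 CYP3A4 transcript measured by TaqMan qRT-PCR and normalized to three housekeeping genes after 48 h chemical exposure of human HepaRG cells. Top concentration 100 uM, half-log steps, 0.5% DMSO vehicle; gain or loss fitted against DMSO baseline.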

[4] = read-out: DNA damage-inducible transcript 3 (DDIT3), DDIT3 (gene 1649); test: LTEA_HepaRG_DDIT3: Life Technologies and Expression Analysis (LTEA) Assay for DNA damage-inducible transcript 3 (DDIT3) using HepaRG (AID 2283488)
In short: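 Cells are human HepaRG liver cells treated for 48 h with eight half-log concentrations up to 100 uM in 0.5% DMSO. Transcript levels come from qRT-PCR normalized to three housekeeping genes, with activity fitted in both directions relative to vehicle.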

[5] = read-out: Pro-epidermal growth factor (Homo sapiens) (UniProt P01133); test: LTEA_HepaRG_EGF: Life Technologies and Expression Analysis (LTEA) Assay for Epidermal growth factor (EGF) using HepaRG (AID 2283489)
In short: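 EGF transcript measured by Fluidigm TaqMan qRT-PCR with three housekeeping genes for normalization, 48 h after dosing HepaRG cultures in duplicate (top 100 uM, half-log steps, 0.5% DMSO vehicle). Gain or loss relative to DMSO fitted.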

[6] = read-out: Early growth response protein 1 (EGR1) transcription factor, EGR1 (gene 1958); test: LTEA_HepaRG_EGR1: Life Technologies and Expression Analysis (LTEA) Assay for Early growth response protein 1 (EGR1) transcription factor using HepaRG (AID 2283490)
In short: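 EGR1 transcript levels quantified by qRT-PCR (Fluidigm arrays) against three housekeeping genes after 48 h chemical exposure of HepaRG cells. Eight-point half-log series topping at 100 uM, 0.5% DMSO vehicle, analyzed for gain or loss.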

[7] = read-out: Ezrin (EZR), EZR (gene 7430); test: LTEA_HepaRG_EZR: Life Technologies and Expression Analysis (LTEA) Assay for Ezrin (EZR) using HepaRG (AID 2283491)
In short: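 HepaRG, 48 h chemical exposure, 8-pt half-log series from 100 uM, 0.5% DMSO vehicle, duplicates. Read-out: EZR mRNA by TaqMan qRT-PCR (Fluidigm array), housekeeping-normalized; bidirectional curve fit vs DMSO baseline.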

[8] = read-out: Cytochrome P450 3A7 (Homo sapiens) (UniProt P24462); test: LTEA_HepaRG_CYP3A7: Life Technologies and Expression Analysis (LTEA) Assay for CYP3A7 using HepaRG (AID 2283492)
In short: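 CYP3A7 transcript measured by qRT-PCR (ACTB, GAPDH, POLR2A normalization) after 48 h chemical exposure of HepaRG cells in duplicate. Eight half-log concentrations, maximum 100 uM, 0.5% DMSO vehicle; bidirectional curve fitting against DMSO baseline.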

[9] = read-out: CYP3A5 (gene 1577); test: LTEA_HepaRG_CYP3A5: Life Technologies and Expression Analysis (LTEA) Assay for CYP3A5 using HepaRG (AID 2283493)
In short: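 Human HepaRG hepatic cells receive 48 h chemical treatment at eight concentrations (half-log steps from 100 uM) in 0.5% DMSO. Expression of CYP3A5 is quantified by Fluidigm qRT-PCR and normalized to three reference genes.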

[10] = read-out: Fatty Acid-Binding Protein 1 (FABP1), FABP1 (gene 2168); test: LTEA_HepaRG_FABP1: Life Technologies and Expression Analysis (LTEA) Assay for Fatty Acid-Binding Protein 1 (FABP1) using HepaRG (AID 2283494)
In short: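 FABP1 expression by TaqMan qRT-PCR, normalised to three housekeeping genes, in HepaRG cells after 48 h chemical treatment. Eight-point half-log series topping at 100 uM in 0.5% DMSO, duplicates; gain or loss fitted relative to vehicle.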

[11] = read-out: Cytochrome P450 4A22 (Homo sapiens) (UniProt Q5TCH4); test: LTEA_HepaRG_CYP4A22: Life Technologies and Expression Analysis (LTEA) Assay for Cytochrome P450 4A22 (CYP4A22) using HepaRG (AID 2283495)
In short: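 Gene expression measured by qRT-PCR against three housekeeping genes (ACTB, GAPDH, POLR2A), with gain or loss fitted relative to 0.5% DMSO vehicle. HepaRG cultures received 48 h chemical treatment, top concentration 100 uM, half-log steps, duplicate wells.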

[12] = read-out: Cytochrome P450 7A1 (Homo sapiens) (UniProt P22680); test: LTEA_HepaRG_CYP7A1: Life Technologies and Expression Analysis (LTEA) Assay for Cytochrome P450 7A1 (CYP7A1) using HepaRG (AID 2283496)
In short: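 HepaRG, 48 h exposure, 8-pt half-log series from 100 uM, 0.5% DMSO vehicle, duplicates. Readout: TaqMan qRT-PCR mRNA vs three housekeeping genes; bidirectional curve fit against DMSO baseline.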

[13] = read-out: Glutathione S-Transferase (GSTA2), GSTA2 (gene 2939); test: LTEA_HepaRG_GSTA2: Life Technologies and Expression Analysis (LTEA) Assay for Glutathione S-Transferase (GSTA2) using HepaRG (AID 2283497)
In short: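 GSTA2 transcript levels came from Fluidigm TaqMan qRT-PCR normalized to three housekeeping genes, fitted in both directions against DMSO. HepaRG cultures received chemicals for 48 h in serum-free induction medium (0.5% DMSO), 8 half-log concentrations up to 100 uM, duplicate.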

[14] = read-out: Glutamate-cysteine ligase catalytic (GCLC), GCLC (gene 2729); test: LTEA_HepaRG_GCLC: Life Technologies and Expression Analysis (LTEA) Assay for Glutamate-cysteine ligase catalytic (GCLC) using HepaRG (AID 2283498)
In short: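 Expression by TaqMan qRT-PCR, normalized to three housekeeping genes (ACTB, GAPDH, POLR2A), with up- or down-regulation fitted against DMSO. HepaRG cells dosed in duplicate for 48 h with 8 half-log concentrations up to 100 uM, vehicle 0.5% DMSO.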

[15] = read-out: growth arrest and DNA damage 45 (GADD45G), GADD45G (gene 10912); test: LTEA_HepaRG_GADD45G: Life Technologies and Expression Analysis (LTEA) Assay for growth arrest and DNA damage 45 (GADD45G) using HepaRG (AID 2283499)
In short: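 GADD45G transcript level by qRT-PCR (housekeeping-normalized: ACTB, GAPDH, POLR2A) after 48 h chemical treatment of a single HepaRG lot in serum-free induction medium; eight-point half-log series up to 100 uM in 0.5% DMSO, duplicates, up- or down-regulation scored.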

[16] = read-out: Glutathione S-transferase M3 (GSTM3), GSTM3 (gene 2947); test: LTEA_HepaRG_GSTM3: Life Technologies and Expression Analysis (LTEA) Assay for Glutathione S-transferase M3 (GSTM3) using HepaRG (AID 2283501)
In short: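 GSTM3 transcript levels came from Fluidigm TaqMan qRT-PCR normalized to three housekeeping genes, fitted in both directions against DMSO. HepaRG cultures received chemicals for 48 h in serum-free induction medium (0.5% DMSO), 8 half-log concentrations up to 100 uM, duplicate.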

[17] = read-out: Heat shock 70 kDa protein 1 (HSPA1A), gene 3303; test: LTEA_HepaRG_HSPA1A: Life Technologies and Expression Analysis (LTEA) Assay for Heat shock 70 kDa protein 1 (HSPA1A) using HepaRG (AID 2283502)
In short: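 Cells were plated and cultured for 48 h, then switched to serum-free induction medium. Chemicals were added at eight half-log concentrations up to 100 uM for 48 h. RNA was then isolated and HSPA1A measured by qRT-PCR with bidirectional curve fitting against DMSO.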

[18] = read-out: Hypoxia-inducible factor 1-alpha (Homo sapiens) (UniProt Q16665); test: LTEA_HepaRG_HIF1A: Life Technologies and Expression Analysis (LTEA) Assay for Hypoxia-inducible factor 1 (HIF1A) Trancription factor using HepaRG (AID 2283503)
In short: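 HIF1A transcript level read by qRT-PCR (ACTB, GAPDH, POLR2A normalization) after 48 h chemical exposure of HepaRG cultures. Eight half-log concentrations, top 100 uM, 0.5% DMSO vehicle, duplicates; bidirectional curve fit against DMSO baseline.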

[19] = read-out: 3-Hydroxy-3-Methylglutaryl-CoA Synthase 2 (HMGCS2), HMGCS2 (gene 3158); test: LTEA_HepaRG_HMGCS2: Life Technologies and Expression Analysis (LTEA) Assay for 3-Hydroxy-3-Methylglutaryl-CoA Synthase 2 (HMGCS2) using HepaRG (AID 2283504)
In short: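 Readout is HMGCS2 transcript by qRT-PCR, housekeeping-normalised (ACTB/GAPDH/POLR2A) and fitted bidirectionally against 0.5% DMSO. Differentiated HepaRG cells received chemicals 48 h, duplicate wells, eight half-log concentrations topping at 100 uM.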

[20] = read-out: Glutamate-cysteine ligase regulatory (GCLM), GCLM (gene 2730); test: LTEA_HepaRG_GCLM: Life Technologies and Expression Analysis (LTEA) Assay for Glutamate-cysteine ligase regulatory (GCLM) using HepaRG (AID 2283500)
In short: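 Endpoint is GCLM transcript level by qRT-PCR, normalized to three housekeeping genes, after 48 h chemical exposure of human HepaRG cells (0.5% DMSO vehicle, top 100 uM, half-log dilutions). Fitting was bidirectional relative to DMSO.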

Measured: AC50

Cytochrome P450 3A4 (Homo sapiens), sequence (P08684 whole entry, looked up): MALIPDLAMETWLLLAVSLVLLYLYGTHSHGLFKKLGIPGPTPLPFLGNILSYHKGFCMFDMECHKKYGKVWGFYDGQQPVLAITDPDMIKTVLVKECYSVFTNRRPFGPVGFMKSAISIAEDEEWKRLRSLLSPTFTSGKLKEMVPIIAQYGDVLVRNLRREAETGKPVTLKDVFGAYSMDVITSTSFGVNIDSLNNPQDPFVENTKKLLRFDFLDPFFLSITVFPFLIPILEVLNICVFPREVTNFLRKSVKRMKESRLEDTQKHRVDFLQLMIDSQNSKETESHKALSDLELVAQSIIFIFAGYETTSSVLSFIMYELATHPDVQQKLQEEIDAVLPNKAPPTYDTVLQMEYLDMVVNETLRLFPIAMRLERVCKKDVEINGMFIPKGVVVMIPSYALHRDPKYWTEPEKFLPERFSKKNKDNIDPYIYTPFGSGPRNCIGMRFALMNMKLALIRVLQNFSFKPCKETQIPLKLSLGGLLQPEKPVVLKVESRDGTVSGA
Hypoxia-inducible factor 1-alpha (Homo sapiens), sequence (Q16665 whole entry, looked up): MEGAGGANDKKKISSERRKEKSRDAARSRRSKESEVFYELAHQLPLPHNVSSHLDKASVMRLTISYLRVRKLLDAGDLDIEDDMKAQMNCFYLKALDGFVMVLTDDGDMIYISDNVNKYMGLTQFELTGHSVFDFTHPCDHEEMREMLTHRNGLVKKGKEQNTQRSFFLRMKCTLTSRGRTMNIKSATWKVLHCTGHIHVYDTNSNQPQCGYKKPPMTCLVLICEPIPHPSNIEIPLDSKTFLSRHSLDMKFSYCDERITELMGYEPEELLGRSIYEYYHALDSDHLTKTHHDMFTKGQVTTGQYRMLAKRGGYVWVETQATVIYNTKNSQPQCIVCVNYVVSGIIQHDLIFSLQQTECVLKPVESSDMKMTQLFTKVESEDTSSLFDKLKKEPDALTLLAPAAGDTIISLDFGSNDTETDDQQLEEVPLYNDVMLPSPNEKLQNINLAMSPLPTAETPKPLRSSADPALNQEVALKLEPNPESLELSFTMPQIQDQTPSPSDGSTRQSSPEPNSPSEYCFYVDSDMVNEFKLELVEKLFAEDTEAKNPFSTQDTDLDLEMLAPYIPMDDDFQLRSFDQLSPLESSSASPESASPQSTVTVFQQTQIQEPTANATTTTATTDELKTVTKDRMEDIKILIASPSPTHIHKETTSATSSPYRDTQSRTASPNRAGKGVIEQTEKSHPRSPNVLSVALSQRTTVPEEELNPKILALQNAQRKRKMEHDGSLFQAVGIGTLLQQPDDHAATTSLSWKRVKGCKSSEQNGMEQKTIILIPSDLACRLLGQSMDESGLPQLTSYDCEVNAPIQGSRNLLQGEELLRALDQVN
Cytochrome P450 3A7 (Homo sapiens), sequence (P24462 whole entry, looked up): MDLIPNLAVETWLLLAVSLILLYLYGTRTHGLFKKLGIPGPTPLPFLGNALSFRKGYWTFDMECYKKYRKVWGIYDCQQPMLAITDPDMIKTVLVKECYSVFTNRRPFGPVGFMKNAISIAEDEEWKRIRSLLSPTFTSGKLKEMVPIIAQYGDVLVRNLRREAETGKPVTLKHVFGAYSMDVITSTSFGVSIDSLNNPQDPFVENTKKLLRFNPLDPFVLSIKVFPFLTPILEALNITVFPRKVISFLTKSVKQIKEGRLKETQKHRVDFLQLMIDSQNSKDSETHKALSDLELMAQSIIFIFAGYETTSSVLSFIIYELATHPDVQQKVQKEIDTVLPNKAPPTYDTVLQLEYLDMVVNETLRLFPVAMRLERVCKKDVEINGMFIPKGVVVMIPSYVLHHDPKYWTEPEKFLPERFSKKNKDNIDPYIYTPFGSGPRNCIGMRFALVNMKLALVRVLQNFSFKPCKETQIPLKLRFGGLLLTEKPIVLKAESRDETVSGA

COc1cc(C(C)C)c2c(c1)S(=O)(=O)N(COc1cc(=O)n3cccc(OCCN4CCCCC4)c3n1)C2=O
inactive: [4] | [7] | [16] | [18]
active: [1] 17.2 µM | [2] 20.8 µM | [3] 20.8 µM | [5] 8.03 µM | [6] 15.4 µM | [8] 23.6 µM | [9] 20.9 µM | [10] 21.7 µM | [11] 20.9 µM | [12] 19.6 µM | [13] 20.5 µM | [14] 12.5 µM | [15] 19.1 µM | [17] 19.7 µM | [19] 20 µM

CCCC(CCC)C(=O)O
not listed: [20]
inactive: all other assays above

CCCCCOC(C)=O
not listed: [20]
inactive: all other assays above

C[C@@H](Oc1ccc(CNC(=O)c2cccnc2Oc2ccc3c(c2)OCO3)c(F)c1)C(=O)O
active: [2] 28.5 µM | [10] 50 µM | [11] 28.6 µM | [19] 25.8 µM
not listed: [15] | [20]
inactive: all other assays above

O=c1[nH]cnc2c1ncn2[C@H]1CC[C@@H](CO)O1
not listed: [16] | [20]
inactive: all other assays above

COc1cc2c(c(OC)c1OC)-c1ccc(OC)c(=O)cc1[C@@H](NC(C)=O)CC2
inactive: [4] | [5] | [6] | [7] | [20] | [16] | [17]
active: [1] 0.0817 µM | [2] 0.0804 µM | [9] 0.0995 µM | [10] 0.106 µM | [11] 0.108 µM | [12] 0.095 µM | [13] 0.107 µM | [14] 0.0881 µM | [15] 0.0846 µM | [18] 0.113 µM | [19] 0.286 µM

Cc1nc(-c2ccccn2)ncc1C(=O)Nn1cc(C)c2cc(F)ccc21
active: [1] 24.3 µM | [2] 59.4 µM | [3] 1.57 µM | [8] 0.945 µM | [10] 6.97 µM | [11] 51.4 µM | [13] 65.5 µM | [18] 81 µM | [19] 66.8 µM
inactive: [4] | [5] | [6] | [7] | [9] | [12] | [14] | [15] | [17]
